The source of these data is PubChem BioAssay AID1220 (Sanford-Burnham Center for Chemical Genomics, 2008).

In all, about 190,000 compounds went through this assay and about 1,300 (0.68%) were called active. This is one part of a sample in which actives are shown more often than they occur. A number with no mark means an inactive call. Rule as the data show it: active = inhibition above about 50%; inactive = the rest.

For this experiment, the target named is Mannose-6-phosphate isomerase (Homo sapiens) (UniProt P34949). As to the kind of experiment: human PMI inhibitors, high substrate, primary screen, biochemical, fluorescence intensity, high mannose 6-phosphate (AID 1220). To be noted: recombinant PMI enzyme, coupled fluorescence intensity; at 20 µM; hits give high values.
Mannose-6-phosphate isomerase (Homo sapiens), sequence (P34949 whole entry, looked up): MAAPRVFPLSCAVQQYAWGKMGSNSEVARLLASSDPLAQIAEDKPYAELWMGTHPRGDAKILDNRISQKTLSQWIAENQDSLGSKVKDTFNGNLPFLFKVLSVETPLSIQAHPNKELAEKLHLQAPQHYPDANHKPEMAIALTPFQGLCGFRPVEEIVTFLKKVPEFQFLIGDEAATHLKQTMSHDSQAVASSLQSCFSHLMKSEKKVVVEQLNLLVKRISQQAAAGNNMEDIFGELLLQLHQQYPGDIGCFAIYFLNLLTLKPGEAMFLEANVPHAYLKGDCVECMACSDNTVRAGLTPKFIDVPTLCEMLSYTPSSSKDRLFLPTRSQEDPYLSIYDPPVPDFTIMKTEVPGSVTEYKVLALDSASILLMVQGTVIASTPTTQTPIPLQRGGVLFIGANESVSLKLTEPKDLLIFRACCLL
Broadly, the inhibition is the drop in the measured response relative to a control, in per cent. For the compound `CN1CCN(S(=O)(=O)c2ccc3c(c2)OCCO3)CC1`, the inhibition was -4.9%.
On to `CC(C)Cn1c(N)c(C(=O)NCC2CCCO2)c2nc3ccccc3nc21` (stereo not given), for which the inhibition was 59.5% (active).
The figure for `Fc1cccc(Cl)c1/C=N/Nc1c(Cl)cncc1Cl` is 8.5%.
The figure for `COc1cc(N2CCCC2)c(OC)cc1/C=C(/C#N)c1ccc(Br)cc1` is 13.6%; for `COc1ccc(N(C)S(=O)(=O)c2cccc(C(=O)NCC3CCCO3)c2)cc1` (stereo not given) it is -3.8%.
The figure for `CCCCc1cc2c(c(NC(=O)CC)n1)c(=O)oc1ccccc12` is -0.5%; for `COc1ccccc1CNC(=O)C1CCC(CNc2c(N3CCOCC3)c(=O)c2=O)CC1` (stereo not given) it is 16.7%.
In the case of `CCC1CCCCN1C(=O)c1c[nH]c2ccc(S(=O)(=O)N(C)c3ccc(Cl)cc3)cc2c1=O` (stereo not given), the inhibition was 1.6%.
The figure for `Cc1ccccc1Nc1c([N+](=O)[O-])ccc2c1=NC1(CCCCC1)N=2` is 38.7%; for `COCCCn1[nH]c2c3c(ccc2c1=O)C(=O)c1ccccc1C3=O` it is 14.1%.
As for `O=C(Nc1ncc(Cc2cccc(Cl)c2Cl)s1)c1ccc([N+](=O)[O-])cc1`, the inhibition is -1%.
As to `COc1cccc(C(=O)Nc2cccc(-c3ccc4nncn4n3)c2)c1OC`, the inhibition was -2.3%.
Under `CN(C)c1cc[nH]c(=O)c1C#N` stands 6.4%.
For `COc1ccc(-n2c(C)c3c(OC)cccc(=O)c3c2C)cc1`, the inhibition is 46.4%.
The figure for `COc1ccc(NC(=O)COC(=O)[C@@H]2CCCN2S(=O)(=O)c2ccccc2F)c(OC)c1` is -1.3%.
The figure for `COc1cc(C2CC(=O)NC3=C2C(=O)CC(C)(C)C3)cc(OC)c1O` (stereo not given) is 54.4% (active); for `O=C(COc1cccc(C(F)(F)F)c1)N1CCN(c2ccc(O)cc2)CC1` it is 50.6% (active).
Under `Cc1c(Cc2ccc3c(c2)OCO3)sc(NC(=O)c2ccccc2)c1C(N)=O` stands 2.7%.
Consider `CCCCn1c2nc3ccccc3nc2c2c(=O)n(CCC(C)C)cnc21`, for which the inhibition was -12.9%.
`Cc1cc(N)ccc1NC(=O)c1ccccc1`: the inhibition is 12.9%.
Under `CCCn1c(O)c(CN2CCCC(C)C2)c(C)c(C#N)c1=O` (stereo not given) stands 39.4%; under `CC1(C)CC(=O)C(C=Nc2ccc3[nH]ncc3c2)=C(O)C1`, 38.6%; under `CC(NC(=O)COC(=O)Cc1ccccc1[N+](=O)[O-])c1ccccc1` (stereo not given), 51.3% (active).
Take `COc1ccc(S(=O)(=O)Nc2cc3c4c(oc3c3ccccc23)CCCC4=O)cc1`: the inhibition was 14.6%.
Turning to `COc1ccc(C2CC2/C(=N/OC(=O)c2cccs2)c2ccccc2)cc1` (stereo not given), the inhibition is 4.3%.
Under `COc1ccc(C(=O)/C=C/c2cc(OC)c(O)c(OC)c2)c(F)c1` stands 62.9% (active); under `Cc1ccc(C2=NC(=O)/C(=C/c3cc(O)c(O)c(Br)c3)S2)cc1`, 53.2% (active); under `CCn1c(SCC(=O)N/N=C/C(C)=C/c2ccco2)nnc1-c1ccccc1`, 43.3%.
Under `O=C(Nc1ccccc1)c1ccc(NCCN2CCOCC2)c(S(=O)(=O)N2CCOCC2)c1` stands 1.4%; under `CCc1nc(N2CCOCC2)c(C#N)c2c1CCCC2`, 4.2%; under `CC(C)CCN(C(=O)CNC(=O)c1cccs1)C(C(=O)NC1CCCC1)c1ccncc1` (stereo not given), -1.9%.
`COc1cc(N)cc(NC(=O)c2ccncc2)c1`: the inhibition is 50.4% (active).
On to `COc1cc(NC(=O)CCNC(=O)Cn2cnc3ccccc3c2=O)cc(OC)c1OC`, for which the inhibition was 10.9%.
The figure for `Cc1nn(CC(=O)NCc2ccccc2F)c(C)c1[N+](=O)[O-]` is 2.2%.
The figure for `Cc1cc(C)nc(NS(=O)(=O)c2ccc(Br)cc2)n1` is -3.5%.
Under `O=C(c1nc2ncccn2n1)N1CCN(c2ccc(F)cc2)CC1` stands 15%; under `COC(=O)c1nnn(-c2nc(N3CCOCC3)nc(N3CCOCC3)n2)c1C`, 8.7%.
As for `COc1ccccc1-c1coc2cc(OC(=O)/C=C/c3ccccc3)ccc2c1=O`, the inhibition is 57.1% (active).
Take `COc1cccc(N=Cc2c[nH][nH]c2=O)c1`: the inhibition is 16.7%.
In the case of `Cc1[nH]c(=S)sc1Cc1ccc(F)cc1`, the inhibition is 6.5%.
Under `CCOC(=O)C1(C)C=C(Nc2ccc(O)cc2)C(=O)N1c1ccc(O)cc1` (stereo not given) stands 58.5% (active).
Under `O=c1[nH]c2cc3c(cc2cc1CN(CC1CCCO1)S(=O)(=O)c1ccccc1)OCCO3` (stereo not given) stands 4.9%; under `CCOC(=O)/C(C#N)=C\c1ccc(OC)c(OC)c1`, -3.6%.
For `Cc1cc(F)ccc1NCc1cc2c(cc1[N+](=O)[O-])OCO2`, the inhibition is 37.6%.
As for `CCc1sc(C(=O)NCCc2ccc(S(N)(=O)=O)cc2)cc1Br`, the inhibition is 7.3%.
Turning to `C=CCc1cccc(C=Nc2cc(Br)ccc2O)c1O`, the inhibition is 57% (active).
Under `CCOC(=O)c1c(-c2ccc(C)o2)csc1NC(=O)CN1CCCCC1` stands 20.2%.
With `COc1ccc(NC(=O)C(c2cc3c(cc2[N+](=O)[O-])OCO3)N2CCN(C=O)CC2)cc1` (stereo not given), the inhibition is 65.9% (active).
In the case of `CC1=C(C)/C(=N\OS(=O)(=O)c2ccccc2)C=CC1=O`, the inhibition is 49%.
In the case of `C#CCOCCOCCOCCNc1nc(N2CCN(C(=O)Cn3cc(CCCN=C(N)N)nn3)CC2)nc(N2CCN(C(=O)[C@H]([C@@H](C)CC)n3cc(CCCN=C(N)N)nn3)CC2)n1`, the inhibition is -53.5%.
The figure for `CCOc1c(O)ccc(C2NC(=O)N(C)C(C)=C2C(=O)OC)c1[N+](=O)[O-]` (stereo not given) is 60.2% (active); for `O=[N+]([O-])c1cc(Cl)c(O)c2ncccc12` it is 32.5%; for `CCN(CCn1cccn1)C(=O)CCc1nnc(-c2ccc3c(c2)OCO3)o1` it is 5.8%.
Under `Cc1cc(C=NCCO)c(C)n1-c1cc(Cl)ccc1Cl` stands 1.2%; under `COc1cc(Cl)cc2c1Sc1ccccc1/C2=C/CCN(C)C`, -9.3%.
Consider `Clc1ccccc1Cc1noc(CN2CCCCC2CCc2ccccn2)n1` (stereo not given), for which the inhibition was 16.4%.
As to `O=C(CSc1nc2ccccc2c(=O)n1-c1ccccc1)N1CCc2ccccc2C1`, the inhibition is 8%.
With `CCOc1cc(N2CCOCC2)c(OCC)cc1NS(=O)(=O)c1ccc(Cl)s1`, the inhibition is 54.3% (active).
As for `COC(=O)C1Sc2[nH]c(=O)sc2C2c3ccccc3OC(=O)C12` (stereo not given), the inhibition is 29.7%.
Turning to `CCc1ccccc1N1CSC2=C(C#N)C(c3ccccc3F)CC(=O)N2C1` (stereo not given), the inhibition was -5.1%.
The figure for `CNC(=S)Nc1ccc2nc(C)c(C)nc2c1` is 38%; for `O=C(CN1CCOc2ccccc21)N1CCCC1` it is 3.6%.
As for `COc1ccc(/C=N/Nc2nc(N3CCCC3)nc(N3CCCC3)n2)c(OC)c1OC`, the inhibition was 4%.
On to `O=C(Nc1ccccc1)c1cc2c(=O)c3ccccc3oc2nc1C(F)(F)F`, for which the inhibition is 4.4%.
Regarding `CN(C)/C=N/c1nc(-c2ccc3c(c2)OCO3)cs1`, the inhibition was 7.4%.
`COc1ccccc1Cn1c(/C=C/c2ccccc2)nc2ccccc21`: the inhibition was 4.9%.
With `CS(=O)(=O)N1CCN(Cc2ccc([N+](=O)[O-])cc2)CC1`, the inhibition is 11.9%.
Under `COc1ccccc1CN1CCCCC1C(=O)O` (stereo not given) stands -6.1%.
For `CCN(Cc1ccccc1)C(=O)Cn1cc2c(n1)CCCC2`, the inhibition is 10.5%.
Under `CCCCc1ccc(NC(=S)NCCN2CCOCC2)cc1` stands -3.3%; under `COc1ccc2nc(SCC(C)=O)c(C#N)cc2c1`, -92.4%.
For the compound `NC(=O)NNC(=S)Nc1cccc2ccccc12`, the inhibition is 27.8%.
The figure for `Cc1ccc(S(=O)(=O)/N=C2/C=C(Sc3ncn[nH]3)C(=O)c3ccccc32)c(C)c1` is 92.7% (active); for `O=C(C1CC1)N1CCc2cc(Br)cc(S(=O)(=O)NC3CCCCC3)c21` it is 2.5%; for `CCOc1cc(NC(=S)NCC2CCCO2)c(OCC)cc1NC(=O)c1ccccc1C` (stereo not given) it is 5.7%.
Under `CC1(C)Cc2c(ccc3ccccc23)C2=C(C(=O)N3CCCC3)C(=O)C(=O)N21` stands 56% (active); under `CCN1C(=C(C#N)C#N)C=Cc2cc(C)ccc21`, 5.3%; under `CCOc1ccc(C(=O)N[C@H](C(=O)Nc2cccc(S(=O)(=O)N3CCCCC3)c2)C(C)C)cc1`, 57.6% (active).
On to `CCOC(=O)c1ccccc1N=N/C(C(C)=O)=C(/C)O`, for which the inhibition was 3.4%.
On to `Cc1ccc(N(CC(=O)Nc2ccc(F)c(Cl)c2)S(=O)(=O)c2c(C)noc2C)cc1`, for which the inhibition is 11.9%.
Regarding `Cc1cccc(NCC(=O)N/N=C\c2cccc(Oc3ccccc3)c2)c1`, the inhibition was 12.6%.
Under `CC(=O)NC(c1ccc([N+](=O)[O-])cc1)c1c(O)ccc2ccccc12` (stereo not given) stands 34.2%; under `CC1CCC/C(=C\Nc2ccc(C(=O)O)cc2)C1=O` (stereo not given), 25.7%.
The figure for `CCOC(=O)CNC(=O)C1(c2ccccc2)CCCC1` is 3.8%; for `CNC(=O)/C(C#N)=C/c1ccc(-c2ccccc2[N+](=O)[O-])o1` it is 61% (active).
Under `O=C(Nc1cccc(N=Cc2cc(Br)cc(Br)c2O)c1)c1ccco1` stands 53.4% (active); under `CC(C)(C)NCC(O)COc1ccccc1C(C)(C)C` (stereo not given), 2.5%.
Take `CCOc1ccc(NC(=O)CSc2nc3c(c(=O)n2C)SC(C)C3)cc1` (stereo not given): the inhibition is 4.9%.
Consider `NC(CO)C(=O)NNCc1ccc(O)c(O)c1O` (stereo not given), for which the inhibition was 60.4% (active).
The figure for `CC1CCN(S(=O)(=O)c2cccc(C(=O)NCc3ccco3)c2)CC1` is -3.8%; for `CCOC(=O)N/N=C/c1ccc(N(CC)CC)cc1O` it is 53.3% (active).
Under `Cc1c(O)ccc(NS(=O)(=O)c2ccccc2)c1C` stands 5%; under `CNC(=O)NC(=O)C(C)OC(=O)CCCSc1nc2ccccc2s1` (stereo not given), 4.7%; under `CN(CP(=O)(O)CCc1ccccc1)S(C)(=O)=O`, 3.2%.
As for `O=S(=O)(c1ccc(NC(=S)Nc2ccccc2)cc1)N1CCOCC1`, the inhibition is -2.7%.
With `O=C1OC(Nc2ncccn2)c2ccccc21` (stereo not given), the inhibition was 5.1%.
The figure for `Cc1ccc(NC(=S)/C(=C(\[O-])c2ccc(Cl)s2)[n+]2cccc(CO)c2)cc1C` is 10.4%; for `CCOc1ccc(C(Nc2cccnc2)c2cc(Cl)c3cccnc3c2O)cc1` (stereo not given) it is 66% (active).
On to `COc1ccc(C=C(c2nc3ccccc3s2)c2nc3ccccc3s2)cc1O`, for which the inhibition was 31.1%.
Under `COc1ccc(C(C(=O)Nc2ccc3c(c2)OCO3)N(C)C(=O)Cc2c[nH]c3ccccc23)cc1` (stereo not given) stands 18.8%.
Turning to `CCCCc1c(C)nc2ccccc2c1SCCC#N`, the inhibition was -31.5%.
The figure for `COC(=O)CN1C(=O)C2(C(C#N)=C(N)Oc3n[nH]c(-c4cccs4)c32)c2ccccc21` (stereo not given) is 7.3%; for `COc1cc(CNc2ccc(N3CCOCC3)cc2)cc(Br)c1OC` it is 9.3%.
Consider `CC(C)(C)NC(=O)CSc1nc(N)cc(=O)[nH]1`, for which the inhibition is 0.4%.
Under `O=C(c1ccc(Cl)cc1)c1c[nH]c(C(=O)NNc2cccc(Cl)n2)c1` stands 4.5%.
